Most compounds without a hit are left out; they make up all but 3.3% or so of the library.
VACV mCherry inh = inhibitors of vaccinia virus infection (mCherry reporter signal); Vaccinia virus mCherry reporter infection, fluorescence; Potency, µM (doses to about 36.5 µM), for the others: at the highest dose activity change, negative = inhibition, hits mostly inhibitors; AID 720579; 0.63% of 310,000 active; calls by dose curve; tested in A549 cells; also: nearly all actives have a fitted effect of over 35% in size
HCV inhibitor = HCV inhibition; 3.4% of 340,000 active; Potency, µM (titrated, usually from 41.8 µM), inactives show top-dose activity change, negative = inhibition, actives largely listed as inhibitors; Huh7.5.1 HCVcc-Cre infection, luciferase reporter, 44 h; active = well fitted inhibition curve with a large enough effect; inconclusive = small, poorly fitted or top-dose-only effect, or another doubt; inactive = no such curve, though single readings can be large or run the other way
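Compounds are dispensed onto cells plated 4 h earlier at 1,000 per well, with HCVcc-Cre virus (about 0.5 moi) added next. Following 44 h of culture, luminescent signal is measured for 15 sec after 15 min with substrate at room temperature.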
Vaccinia Venus = inhibitors of vaccinia virus (Venus reporter); Vaccinia virus Venus reporter expression, fluorescence; 0.46% of 330,000 active; Potency, µM (doses to about 36.5 µM), for inactives: top-dose activity change, negative = inhibition, usual class: inhibitors; AID 720580; calls by dose curve; tested in A549 cells; also: nearly all actives have a fitted effect of over 30% in size
* marks the source's active call; other numbers are inactive results; i = inactive; u = inconclusive; x = not tested or not shown; [ ] = another dose, or the depositor's remark. % is scaled to controls: 0 for no effect and ±100 for the full control effect; potency is read from the fitted curve at half-maximal effect.

SMILES	VACV mCherry inh	HCV inhibitor	Vaccinia Venus
CCOc1ccc2oc(C(=O)N(CC)CC(=O)Nc3c(F)cccc3F)c(C)c2c1	i	u	-21%
CCc1ccccc1Nc1ncnc2ccccc12	-8%	u	-8%
O=S(=O)(c1ccccc1)N1CCC(O)(CSc2ccc(Cl)cc2)CC1	-27%	3.5µM*	-19%
Cc1cc(N2CCN(C)CC2)nc2ccc(NC(=S)NC3CC3)cc12	x	-24%	x
CCC12C(=O)C(CC)(C(c3ccccc3)=C1c1ccccc1)[C@@H]1C(=O)N(c3ccc(C)cc3)C(=O)C12 (stereo partly drawn)	-11%	9%	-6%
COc1cc(NC(=O)CSc2nc(-c3ccc(C(C)C)cc3)no2)cc(OC)c1	-22%	x	-22%
COc1cc2c(cc1NC(=O)Cc1ccc(C)cc1)oc1ccccc12	x	10µM*	x
CCCCN(CC)CCNC(=O)CCC(=O)Nc1ccc2nc(N3CCN(C)CC3)cc(C)c2c1	u	-16%	-15%
Oc1ccc2ccccc2c1/C=N/Nc1nnc(-c2ncc[nH]2)c2ccccc12	x	3.2µM*	x
CC(=O)OCCNc1nc(-c2ccccc2)nc2ccccc12	x	10µM*	x
COc1cccc(NC(=O)Nc2cc(C)ccc2OC)c1	-6%	-26%	-26%
O=[N+]([O-])c1ccc2c(c1)/C(=C/c1ccc(C=S)cc1)C=C2	-13%	x	2%
CO[C@H]1[C@H](NC(=O)c2ccsc2)c2ccccc2C12CCN(Cc1cc3ccccc3o1)CC2	-21%	x	-14%
COc1ccccc1CCC(=O)OCC(=O)Nc1ccc(C)c(S(=O)(=O)N2CCCCC2)c1	-15%	32%	-5%
O=C(/C=C/c1ccccn1)NCC1Cc2cccc(-c3ncccn3)c2O1 (stereo not drawn)	0%	x	-16%
Cc1cnc(C)c(Nc2nc(C(N)Cc3ccc(C(F)(F)F)cc3)cs2)n1 (stereo not drawn)	11µM*	x	u
COc1cc(SC)ccc1C(=O)Nc1ccc2c(c1)CCC2	i	10µM*	-15%
COc1ccc(/C=C/c2cc(O)cc(O)c2)cc1	i	x	0%
COCCNC(=O)C1(C)CCCN(Cc2ccc(Cl)c(Cl)c2)C1 (stereo not drawn)	0%	x	-3%
CCN(CCCNC(=O)Cn1ncc2c(=O)oc3ccccc3c21)c1cccc(C)c1	u	13µM*	u
O=C(N/N=C/c1ccc[nH]1)c1ccncc1	i	9%	0%
Cc1c(C(=O)Nc2ccncc2)sc2nc(-c3ccccc3)cn12	-4%	3.5µM*	u
O=C(CCCc1nc2ccccc2s1)Nc1nccs1	-19%	-7%	-11%
C#CCOCCOCCOCCNc1nc(N2CCN(C(=O)CCCCCCCCCCNC(=O)[C@H]([C@@H](C)CC)n3cc(CCCCN=C(N)N)nn3)CC2)nc(N2CCN(C(=O)CCCCCCCCCCNC(=O)[C@H](CCCCN)n3cc(C)nn3)CC2)n1	u	u	7.1µM*
Cc1ccccc1CNC(=O)Cn1ncn2nc(-c3cccs3)cc2c1=O	-12%	x	-2%
SMILES	VACV mCherry inh	HCV inhibitor	Vaccinia Venus
O=C(CN1CCN(Cc2ccc(F)cc2Cl)S1(=O)=O)Nc1ccc(F)cc1	-20%	x	-18%
COCCNc1nc(-c2cccc(OC)c2)nc2ccccc12	-25%	x	-21%
COc1ccc(OC)c(Nc2nc(-c3sc(NC(=O)CC(C)C)nc3C)cs2)c1	u	2.8µM*	u
CCOc1ccc(S(=O)(=O)N2c3ccccc3CC2C)cc1 (stereo not drawn)	x	8.9µM*	x
CCOC(=O)N1CCC2CC1c1cc(-c3cccc(OC)c3)ccc12 (stereo not drawn)	-24%	-10%	u
COc1ccc(CNc2nc3ccccc3n2CCN2CCCCC2)cc1	-3%	-20%	0%
COc1ccc(CCNC(=O)c2cccc(S(=O)(=O)N3CCCC3)c2)cc1OC	x	-6%	x
OCCN1CCN(CC(O)COc2ccc(C34CC5CC(CC(C5)C3)C4)cc2)CC1 (stereo not drawn)	-26%	13µM*	u
Cc1ccc(NC(=O)Cn2c(=O)n(Cc3nc(-c4ccccc4)no3)c(=O)c3ccccc32)c(C)c1	-2%	x	-13%
COc1cc2c(cc1NC(=O)Nc1ccccc1)oc1ccccc12	x	5µM*	u
Cn1c(SCc2ccc(Cl)cc2)nnc1-c1ccc(NC(=O)CCc2ccccc2)cc1	-2%	x	-14%
CC1CCCC(C)N1C(=O)COC(=O)c1cc(F)c(F)cc1Cl (stereo not drawn)	x	4%	x
Cc1ccc(SCC2(O)CCN(C(=O)c3ccc(Cl)cc3)CC2)cc1	x	u	-29%
CN(C)c1ccc(S(=O)(=O)N2CCCCC2)cc1NC(=O)CCNC(=O)c1ccco1	x	16%	x
COc1ccc(-c2nn(-c3ccccc3)cc2/C=C/C(=O)N2CCN(c3ccccn3)CC2)cc1	-13%	u	-11%
COc1ccc(NC(=O)c2cccc(NC(=O)c3ccccc3)c2)c(OC)c1	-4%	-24%	-17%
CN(C)c1ccc(Cn2ccc3ccccc32)cc1	37%	x	6%
C[C@@H]1[C@@H](Sc2ccccc2)CC(=O)O[C@@H]1c1ccc(-c2ccccc2)cc1	u	u	2.5µM*
CCOC(=O)c1cccc(NC(=O)N2CCC(CN3CCCCCC3)CC2)c1	-13%	x	-8%
CC(=O)N(Cc1ccc(F)cc1)C1=C(NCc2ccccc2)C(=O)c2ccccc2C1=O	2.5µM*	5µM*	3.5µM*
Cc1nn(C2CCS(=O)(=O)C2)c(Cl)c1/C=C/C(=O)OCC(=O)c1cc(C)n(-c2ccc(F)cc2)c1C (stereo not drawn)	u	4µM*	-29%
O=C(Nc1ccc(-c2nc3cccnc3s2)cc1)c1ccco1	i	u	u
CC(C)OCCCNc1ncnc2c1[nH]c1ccccc12	x	2.5µM*	x
COc1cccc(OC)c1C(=O)NC(=S)Nc1ccc2c(c1)C(=O)N(C)C2=O	u	10%	-30%
O=C(CCc1cn(Cc2ccccc2Cl)c2ccccc12)NC1CCCCC1	-14%	x	-11%
SMILES	VACV mCherry inh	HCV inhibitor	Vaccinia Venus
Cc1cc(C)nc(N2CCN(C(=O)c3ccc(S(=O)(=O)N4CCCCCC4)cc3)CC2)n1	-15%	11µM*	-7%
Cc1ccc(-c2nn3c(-c4ccccc4)nnc3c3ccccc23)cc1	-8%	x	-10%
COc1ccc(C)cc1NC(=O)CSc1nnc(COc2ccc(C)cc2)n1Cc1ccco1	x	u	-33%
O=C(c1cnn2c(C(F)F)cc(C3CC3)nc12)N1CCc2ccccc2C1	x	8.9µM*	-24%
Cc1c2c(cc3c1[nH]c1ccccc13)C=NCC2	u	10µM*	-28%
COc1ccc(NC(=O)CS(=O)c2cccc(C(F)(F)F)c2)cc1 (stereo not drawn)	i	7%	-19%
O=C1C(Cl)=C(NCCN2CCOCC2)C(=O)c2ccccc21	-36%	u	-26%
c1ccc2ncccc2c1	4%	17%	-8%
CCC1CCCCN1c1nc(-c2ccncc2)nc2ccccc12 (stereo not drawn)	x	11µM*	x
CC(C)[N+]1(C)C2CCC1CC(OC(=O)C(CO)c1ccccc1)C2 (stereo not drawn)	-5%	x	u
CCOC(=O)C1CCCN(S(=O)(=O)c2ccc(S(N)(=O)=O)cc2)C1 (stereo not drawn)	i	u	-15%
